Assay outcomes from PubChem BioAssay.
The list is not random: actives were taken first. Their share in the collection is about 12%.
HP1b chromo inh – blocks HP1-beta chromodomain binding to methylated histone tails; Potency, µM (highest dose often 114 µM), for inactives: at the highest dose activity change, negative = inhibition, most hits filed as inhibitors; P83916; AlphaScreen HP1-beta / biotin-H3K9me3 peptide binding; hit rate 0.56% among 390,000; further: nearly all actives have a fitted effect of over 70% in size
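Compound inhibition of the preformed complex between 50 nM HP1-beta and 50 nM biotinylated H3K9me3 peptide was read by AlphaScreen. Buffer was PBS pH 7.4 with 0.01% Tween-20. Incubations ran 30 min at room temperature, with 10 ug/mL donor/acceptor beads.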
L3MBTL1 inh – blocks human L3MBTL1; AlphaScreen L3MBTL1–H3K9me1 peptide binding; hit rate 0.66% among 230,000; Q9Y468; Potency, µM (doses to about 57.1 µM), without a hit: at the highest dose activity, negative = inhibition, usual class: inhibitors; further: on the % scale 0 is the no-effect control and ±100 the full control effect; nearly all actives have a fitted effect of over 60% in size
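Displacement of a biotinylated histone H3(1-15) peptide monomethylated at Lys9 (75 nM) from L3MBTL1 (50 nM) was measured by AlphaScreen after a 30 min room-temperature compound incubation; cefsulodin titration served as intraplate control.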
JMJD2A Tudor – blocks the human JMJD2A Tudor domain | O75164 | AlphaScreen JMJD2A-Tudor / H3K4me3 peptide binding | Potency, µM (top dose mostly 114 µM), for inactives: at the highest dose activity change, negative = inhibition, hits mostly inhibitors | hit rate 4.4% among 390,000 | AID 504339; further: on the % scale 0 is the no-effect control and ±100 the full control effect; nearly all actives have a fitted effect of over 50% in size
G9a block – inhibitors of human histone lysine methyltransferase G9a; Q96KQ7; G9a H3K9 monomethylation, AlphaScreen, 2 h; Potency, µM (series often up to 102 µM), for inactives: top-dose activity, negative = inhibition, hits mostly inhibitors; hit rate 8.8% among 350,000; AID 504332; further: on the % scale 0 is the no-effect control and ±100 the full control effect; nearly all actives have a fitted effect of over 75% in size
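G9a (20 nM) was preincubated 15 min with compound, then reacted 2 h at room temperature with 500 nM biotin-H3K9 peptide and 20 µM SAM. Monomethyl-H3K9 detected by AlphaScreen using anti-H3K9me1 antibody.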
Sfp inh – blocks B. subtilis Sfp PPTase activity. Potency, µM, inactives show largest response in the series, negative = inhibition, actives largely listed as inhibitors. hit rate 3.5% among 310,000. Biochemical Sfp PPTase activity, qHTS. Q9F4F7. AID 1490;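 further: the enzyme is Sfp with the accession as filed and its product quenches rhodamine fluorescence; 0% = enzyme reaction without inhibitor and -100% = no enzyme wells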
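Fluorescence-quenching assay: 15 nM Sfp-PPTase preincubated 15 min at room temperature with compound, then 5 uM rhodamine-CoA and 12.5 uM BHQ-2-labelled YbbR peptide added. Fluorescence (ex 525/em 598 nm) read at start and after 30 min; difference gives rate.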
BAZ2B inh – blocks human BAZ2B | Q9UIF8 | AlphaScreen BAZ2B-H3K14Ac peptide displacement | Potency, µM (top dose mostly 114 µM), for inactives: top-dose activity change, negative = inhibition, hits mostly inhibitors | hit rate 4.4% among 360,000; further: on the % scale 0 is the no-effect control and ±100 the full control effect; nearly all actives have a fitted effect of over 60% in size
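AlphaScreen displacement of biotin-H3(5-23)K14Ac peptide (50 nM final) from BAZ2B (50 nM final) in PBS pH 7.4, 0.01% Tween-20; complex preformed 30 min RT, then compounds (top 110 uM) 30 min RT, beads 20 min dark.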
Active calls of the source: *; ? = inconclusive; · = no result given; [ ] = another dose, or the depositor's remark. The call rests on the fitted dose curve; in most records, active means well fitted curve in the direction sought with a large enough effect; inconclusive means small, poorly fitted or top-dose-only effect, or another doubt; inactive means no such curve, though single readings can be large; an effect the other way counts as inactive or inconclusive. Potency means the concentration at half of the fitted maximal effect.

SMILES | HP1b chromo inh | L3MBTL1 inh | JMJD2A Tudor | G9a block | Sfp inh | BAZ2B inh
Cc1cc2oc(C(=O)Nc3ccc(S(=O)(=O)N(C)c4ccccc4)cc3)cc(=O)c2cc1C | 20.2% | · | 5.9% | 8.3%[59 µM] | · | -0.5%
CCOC(=O)c1ccccc1-c1csc(NS(=O)(=O)c2ccc(Cl)cc2)n1 | 20.0% | -1.9% | -10.5% | -35.4%[59 µM] | -0.8% | 56.2µM*
O=C(NNC(=S)Nc1cccc(C(F)(F)F)c1)c1ccccc1Cl | -13.3% | 8.2% | -28.5% | 3.16µM* | -2.5% | -16.9%
CC(C)(C)C(=O)NCC(c1ccc2c(c1)OCO2)N1CCOCC1 (stereo unspecified) | 16.7%[57 µM] | · | -5.2% | -2.4%[59 µM] | · | -4.6%
CCC(C)(C)c1ccc(OCCCC[n+]2ccc(C)cc2)c(C(C)(C)CC)c1 | 40.7% | · | -29.6% | ? | 39.8µM* | -17.8%
O=C(CCNC(=O)c1ccc([N+](=O)[O-])cc1)NCC1COc2ccccc2O1 (stereo unspecified) | 8.0% | 7.6% | -23.0% | 50.1µM* | · | 7.1%
CCOC(=O)c1c(C)[nH]c(C)c1S(=O)(=O)N1CCCC(C(=O)N2CCN(c3cc(C)ccc3C)CC2)C1 (stereo unspecified) | -20.8% | · | ? | -33.0%[59 µM] | · | 44.7µM*
CCN(CC)CCn1c(O)c(N=O)c2ccccc21 | 16.0% | 6.3% | -11.9% | -43.0% | 8.4% | -1.0%
COC(=O)c1scc(-c2ccc(C)cc2)c1S(=O)(=O)N1CCN(c2cccc(OC)c2)CC1 | 17.2% | · | -31.3% | -21.2%[59 µM] | · | -26.2%
O=C1CC(c2ccc(O)c(O)c2)Oc2c1ccc(O)c2O (stereo unspecified) | ? | · | 8.91µM* | -189.7%[59 µM] | 56.2µM* | 10µM*
Cc1cccn2c(=O)cc(CSc3nnc(NC(=O)c4ccc(F)cc4)s3)nc12 | 22.3%[57 µM] | · | 11.7% | 0.5%[59 µM] | · | 6.7%
Cc1nc2ccc(NC(=O)Nc3ccnc4cccnc34)cc2o1 | · | · | · | · | -8.0% | ·
COc1ccc(NC(=O)c2ccccc2)c([N+](=O)[O-])c1 | -22.9% | -20.4% | -35.7% | 79.4µM* | -0.2% | ?
Cc1ccc(C2=NOC(=O)/C2=C\C=C\c2ccccc2)cc1 | -29.6% | -27.5% | 50.1µM* | 2.82µM* | 28.2µM* | 35.5µM*
COc1ccc(NC(=S)NC(NC(C)=O)C(Cl)(Cl)Cl)c([N+](=O)[O-])c1 (stereo unspecified) | ? | 3.3% | -25.6% | 11.2µM* | -17.0% | -6.3%
Cc1cccc(-n2c(C)cc(C(=O)C(=O)Nc3nncs3)c2C)c1 | 28.9% | · | -9.9% | -40.7%[59 µM] | · | -2.0%
O=C(OCC(=O)N1CCCCC1)c1c[nH]c(=O)[nH]c1=O | -7.5% | 3.4% | 9.2%[11.4 µM] | -8.8% | 16.4% | -7.2%
CC(C)c1ccc2c(c1)C(c1cccs1)=NNC(c1ccncc1)=N2 | 13.3% | -24.4% | -33.0% | 28.2µM* | -1.2% | ?
O=C(NC(c1ccc(Cl)cc1)c1cc(Cl)c2cccnc2c1O)c1cccnc1 (stereo unspecified) | 31.8% | 9.3% | -20.5% | 11.0%[59 µM] | 6.4% | 3.0%
O=S(=O)(c1ccccc1)c1nc(-c2cccs2)oc1N1CCCCC1 | -23.3% | · | -16.8% | ? | · | 35.5µM*
Cc1c(C(N)=O)sc(N)c1C(=O)OC(C)C | -22.0% | -2.7% | -16.0% | 39.8µM* | -17.9% | -23.8%
Cc1nn(-c2ccccn2)c2nc(-c3cccs3)cc(C(=O)NCc3ccco3)c12 | 22.4% | · | ? | 44.7µM* | ? | -10.9%
O=C(Nc1nnc(-c2ccc3c(c2)CCCC3)o1)C1CCCCC1 | 43.9% | · | -11.7% | 1.6% | 30.1% | -0.8%
CCOC(=O)c1c(C)[nH]c(C(=O)OCCOc2ccccc2C)c1C | 20.2% | 5.2% | -15.4% | -1.6%[59 µM] | 14.5% | -7.6%
O=c1cc(CSc2ccc(Cl)cc2)nc(-c2ccccn2)[nH]1 | 16.1% | · | 79.4µM* | 37.0% | 8.1% | 28.2µM*
SMILES | HP1b chromo inh | L3MBTL1 inh | JMJD2A Tudor | G9a block | Sfp inh | BAZ2B inh
CCOC(=O)C1=C(C)NC(=S)NC1c1ccc(-c2ccc(Cl)cc2)o1 (stereo unspecified) | 17.3% | -9.9% | -35.0% | ? | 14.1µM* | -36.9%
Cc1ccc(S(=O)(=O)N2CCN(C(=O)CC(C)C)CC2)cc1 | 27.4% | 2.3% | -2.1% | 3.1% | 20.6% | 1.2%
N#C/C(=C\c1ccc(O)c(O)c1)C(=O)NCCCCc1ccccc1 | · | · | · | · | 79.4µM* | ·
Cc1cc(C)n2c(Nc3ccc(C(C)C)cc3)c(-c3ccsc3)nc2n1 | 13.9% | · | ? | -34.6%[59 µM] | · | -12.4%
COC(=O)CCC(NC(=O)OCc1ccccc1)C(=O)NC(CC(C)C)C(=O)OC (stereo unspecified) | 12.8% | 2.1% | -20.7% | -11.9% | 23.5% | 4.2%
O=C1c2ccccc2C(=O)N1c1cccc2cnccc12 | · | · | -4.1% | · | · | ·
COc1ccc2nc(NNC(=O)c3cc(=O)c4ccccc4o3)sc2c1 | ? | -4.2% | 56.2µM* | 8.91µM* | 12.6µM* | 50.1µM*
O=[N+]([O-])c1cc(C(F)(F)F)ccc1NCCc1c[nH]c2ccccc12 | ? | ? | 22.4µM* | ? | 20.4% | 11.2µM*
CCOC(=O)c1c(NC(N)=O)sc(C)c1C | 43.3% | -1.2% | -13.1% | 1.9%[59 µM] | -13.3% | -10.1%
Brc1ccccc1OCCCN1CCCC1 | ? | -34.5% | 10µM* | · | -15.0% | ?
CC1CN(C(c2ccco2)c2sc3ncnn3c2O)CC(C)O1 (stereo unspecified) | 49.2% | -0.6% | -12.7% | 39.8µM* | 39.8µM* | 5.3%
NS(=O)(=O)c1ccc(NC(=S)NCc2ccc(F)cc2)cc1 | -16.8% | 1.1% | -13.5% | ? | ? | -37.3%
Cc1nnc2sc(-c3csc4c3CCCC4)nn12 | 11.8% | 4.6% | -21.3% | -15.9%[12.7 µM] | 1.2% | 1.4%
CCOC(=O)C1CCCN(S(=O)(=O)c2ccc3ccccc3c2)C1 (stereo unspecified) | 64.5% | · | 32.4% | -7.2%[12.7 µM] | -3.3% | -3.7%
CCOc1ccc(NC(=O)CSC2=Nc3ccccc3C3=NC(CCC(=O)NCc4ccccc4)C(=O)N23)cc1 (stereo unspecified) | 13.3% | · | -21.0% | 11.6%[59 µM] | · | -12.2%
Cc1cccc(-c2nc3nc(C)cc(NC(C)c4ccccc4)n3n2)c1 (stereo unspecified) | 22.7%[57 µM] | · | -24.9% | -15.8%[59 µM] | · | -16.8%
CC(=O)c1c(N2CCN(Cc3ccccc3)CC2)[nH]c(-c2ccccc2)nc1=S | 13.7% | -3.2% | ? | 70.8µM* | 11.1% | ?
Cc1ccc(C)c(Nc2c([N+](=O)[O-])ccc3nonc23)c1 | ? | · | -31.2% | ? | 4.5% | 3.55µM*
CCOCc1nnc(NC(=O)c2cc(C(=O)OC)cc([N+](=O)[O-])c2)s1 | 3.2% | -0.5% | 44.7µM* | 50.1µM* | 5.0% | ?
CC(=C/C(=O)O)/C=C/c1ccc([N+](=O)[O-])cc1 | 32.3% | -6.1% | -6.6% | 56.2µM* | 6.9% | ?
